# Data published in the supplement of paper PMC8728848.
# The entries come from a sample that favours the strongest signals as a whole.
# B1: Pwp4 (Candida glabrata) (protein)
# chain: MGSSHHHHHHSSGLVPRGSHMASVGNPITVSNVCSFPKNWHRTAGFRALTARLGIGIQSDSYKELLNYPGTFQLTTQQSSTTKPNFQISGLVGNIYGLTIVPSYLLVELTGYFVPPVSGEYTFSLEGSDDAAIIFIANPSTFKCGHVEDWPTAYDNDVTVTESIHATRTIYMIEGVAYPIRIAYYNGLSLGKLQASFTDPEGVKRVDWNGYIWRYDSCDTCSYV
# Key:
# Assay in all cases: glycan array binding signal (z-score within array); higher = stronger binding
# Settings in all cases: glycan notation: IUPAC condensed, linker removed
# [1] = target: GlcNAc6S(b1-3)Gal(b1-4)GlcNAc
# Summary of the method: (§1)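 Glycan array binding is given as a within-array Z-score, which can be read as non-binding when negative. The arrays, 3228 of them, came from the Consortium for Functional Glycomics database and were retained only where the protein sequence was available. Z-scores were averaged across arrays of the same protein sequence at different concentrations or buffers and across linkers.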
# [2] = target: Man(a1-2)Man(a1-2)Man(a1-6)[Man(a1-3)]Man
# Summary of the method: as §1
# [3] = target: Man(b1-4)GlcNAc
# Summary of the method: as §1
# [4] = target: Neu5Ac(a2-3)Gal(b1-3)GalNAc(b1-4)[Neu5Ac(a2-3)]Gal(b1-4)Glc
# Summary of the method: as §1
# [5] = target: Neu5Ac(a2-3)Gal(b1-3)[GlcNAc(b1-6)]GalNAc
# Summary of the method: as §1
# [6] = target: Neu5Ac(a2-3)Gal(b1-3)[Neu5Ac(a2-6)]GalNAc
# Summary of the method: as §1
# [7] = target: Neu5Ac(a2-3)Gal(b1-3)]Neu5Ac(a2-3)Gal(b1-4)]GlcNAc
# Summary of the method: as §1
# [8] = target: Neu5Ac(a2-3)Gal(b1-4)GlcNAc(b1-2)Man
# Summary of the method: as §1
# [9] = target: Neu5Ac(a2-3)Gal(b1-4)GlcNAc(b1-2)Man(a1-3)[Neu5Ac(a2-3)Gal(b1-4)GlcNAc(b1-2)Man(a1-6)]Man(b1-4)GlcNAc(b1-4)[Fuc(a1-6)]GlcNAc
# Summary of the method: as §1
# [10] = target: Neu5Ac(a2-3)Gal(b1-4)GlcNAc(b1-2)Man(a1-3)[Neu5Ac(a2-6)Gal(b1-4)GlcNAc(b1-2)Man(a1-6)]Man(b1-4)GlcNAc(b1-4)GlcNAc
# Summary of the method: as §1
# [11] = target: Neu5Ac(a2-3)Gal(b1-4)GlcNAc(b1-2)[Neu5Ac(a2-3)Gal(b1-4)GlcNAc(b1-6)]Man(a1-6)[Neu5Ac(a2-3)Gal(b1-4)GlcNAc(b1-2)Man(a1-3)][GlcNAc(b1-4)]Man(b1-4)GlcNAc(b1-4)GlcNAc
# Summary of the method: as §1
# [12] = target: Neu5Ac(a2-3)Gal(b1-4)GlcNAc(b1-3)Gal(b1-4)[Fuc(a1-3)]GlcNAc
# Summary of the method: as §1
# [13] = target: Neu5Ac(a2-6)Gal
# Summary of the method: as §1
# [14] = target: Neu5Ac(a2-6)Gal(b1-4)GlcNAc(b1-2)Man(a1-3)[Gal(b1-4)GlcNAc(b1-2)Man(a1-6)]Man(b1-4)GlcNAc(b1-4)GlcNAc
# Summary of the method: as §1
# [15] = target: Neu5Ac(a2-6)Gal(b1-4)GlcNAc(b1-3)Gal(b1-4)[Fuc(a1-3)]GlcNAc(b1-3)Gal(b1-4)[Fuc(a1-3)]GlcNAc
# Summary of the method: as §1
# [16] = target: Neu5Ac(a2-6)Gal(b1-4)GlcNAc6S
# Summary of the method: as §1
# [17] = target: Neu5Ac(a2-8)Neu5Ac(a2-3)Gal(b1-3)GalNAc(b1-4)[Neu5Ac(a2-3)]Gal(b1-4)Glc
# Summary of the method: as §1
binder,measurement,setting,value
B1,glycan array binding signal (z-score),[1],-0.195
same,glycan array binding signal (z-score),[2],-0.597
same,glycan array binding signal (z-score),[3],-0.403
same,glycan array binding signal (z-score),[4],-0.275
same,glycan array binding signal (z-score),[5],3.89
same,glycan array binding signal (z-score),[6],-0.221
same,glycan array binding signal (z-score),[7],-0.455
same,glycan array binding signal (z-score),[8],-0.174
same,glycan array binding signal (z-score),[9],1.34
same,glycan array binding signal (z-score),[10],0.37
same,glycan array binding signal (z-score),[11],9.42
same,glycan array binding signal (z-score),[12],-0.414
same,glycan array binding signal (z-score),[13],0.575
same,glycan array binding signal (z-score),[14],1.01
same,glycan array binding signal (z-score),[15],-0.388
same,glycan array binding signal (z-score),[16],-0.336
same,glycan array binding signal (z-score),[17],-0.601
